Bioassay records from PubChem.
Pf growth 96h: inhibits malaria parasite growth, 96 h | hit rate 6.9% among 320,000 | Potency, µM (series often up to 28.7 µM), actives largely listed as inhibitors | AID 504834 | P. falciparum luciferase reporter growth, 96 h
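Infected RBCs, 2% Hct / 0.05% parasitemia final; luciferase-reporter P. falciparum; cpd 96 h, 37 C, 5% CO2; luciferase detection reagent; luminescence.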
HCMV antiviral: inhibitors of human cytomegalovirus; HFF cells, HCMV-luciferase reporter, 72 h; hits give low values; activity change, negative = inhibition, % at 57.5 µM; hit rate 4.5% among 410,000; in the data active means activity change below about -60%; inconclusive means no clear call, values can overlap the other calls; inactive means above about -39%
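Cell-based, HFFs, 1000 cells/well, 16 h 37C; cpds in DMSO + HCMV-luc, MOI 1 PFU/cell; 72 h 37C; OneGlo luminescence after 5 min RT; norm. to buffer vs Salinomycin 10uM.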
Pf growth 48h: inhibits P. falciparum growth in the first generation, 48 h; P. falciparum luciferase growth in erythrocytes, 48 h; hit rate 5.9% among 310,000; Potency, µM (highest dose often 28.7 µM), hits mostly inhibitors
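Here the parasites carry a stable luciferase gene and grow inside erythrocytes in Albumax-based RPMI medium with compound for one erythrocytic cycle. Activity is scored as loss of luminescent signal.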
HCV inh: blocks hepatitis C virus; Huh7.5.1 HCVcc-Cre infection, luciferase reporter, 44 h; Potency, µM (highest dose often 41.8 µM), usual class: inhibitors; hit rate 3.4% among 340,000; AID 651820
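Infectious HCVcc-Cre (~0.5 moi) was added to cells just after compound, with cells seeded 4 h earlier at 1,000 per well. Luciferase activity after 44 h culture reported infection; substrate was incubated 15 min at room temperature before reading.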
Large screens that a line does not name were inactive. Sampled rows, rich in hits. Any-hit rate of the full collection: about 13%. Unless noted, the call rests on the fitted dose curve; in most records, active means well fitted inhibition curve with a large enough effect; inconclusive means small, poorly fitted or top-dose-only effect, or another doubt; inactive means no such curve, though single readings can be large or run the other way.

O=C(O)C(Cc1ccnc2ccccc12)=NO	none (no result: Pf growth 96h, Pf growth 48h)
O=C(OCc1cn(Cc2ccccc2)nn1)c1ccccc1	none
CCOC(=O)c1ccccc1NC(=O)N1CCCN(S(=O)(=O)c2ccc3c(ccn3CC)c2)CC1	none (no result: Pf growth 96h, Pf growth 48h, HCV inh)
COc1ccc(OC)c(NC(=O)c2cc(S(=O)(=O)NCc3ccco3)ccc2F)c1	Pf growth 96h 1.2µM, HCV inh 25µM
Cc1cccc(Nc2nc(-c3sc(C)nc3C)cs2)c1	Pf growth 96h inconclusive, HCV inh 2.8µM
Cc1ccc(CN2CCc3nc(N4CCN(C)CC4)ncc3C2)s1	none (no result: Pf growth 96h, Pf growth 48h, HCV inh)
CCCN(C(=O)CCc1nc(-c2ccc(C)cc2)no1)c1ccc(OCC)cc1	none (no result: Pf growth 96h, Pf growth 48h, HCV inh)
Cc1ccc(S(=O)(=O)NCCc2cn3c(C)csc3n2)cc1	none (no result: Pf growth 96h, Pf growth 48h, HCV inh)
O=C1c2ccccc2OC2(C=Cc3ccccc3O2)N1Cc1ccccc1 (configuration not stated)	Pf growth 96h 4.1µM, HCV inh inconclusive (no result: Pf growth 48h)
Cc1ccccc1C(=O)Nc1nc2c(s1)CC(C(C)(C)C)CC2 (configuration not stated)	HCMV antiviral -65.7 (no result: Pf growth 96h, Pf growth 48h, HCV inh)
COc1ccc(CN(C)c2nc(-c3cccnc3)nc3ccccc23)cc1OC	none (no result: HCMV antiviral, HCV inh)
COC(=O)c1ccccc1NC(=O)c1cc(=O)c2ccc(C)c(C)c2o1	none (no result: Pf growth 96h, Pf growth 48h, HCV inh)
COc1ccccc1N1CCN(c2ccc(=O)n(CC(=O)NCc3ccc(F)cc3)n2)CC1	none (no result: Pf growth 96h, Pf growth 48h, HCV inh)
Cn1c(-c2ccccc2)c(C=O)c2ccccc21	Pf growth 96h inconclusive, HCV inh inconclusive
CCCC(=O)Nc1ccc(C(=O)NNC(=O)c2cccc([N+](=O)[O-])c2)cc1	none
O=C(c1ccc(CS(=O)(=O)c2c(Cl)cccc2Cl)o1)N1CCN(c2ccccn2)CC1	Pf growth 96h inconclusive, HCMV antiviral -65.9 (no result: Pf growth 48h)
CCOc1ccc(-c2nnc(SCC(=O)NC(C)(C)C)nc2-c2ccc(OCC)c(OC)c2)cc1OC	Pf growth 96h inconclusive, Pf growth 48h 2.33µM, HCV inh inconclusive
COc1ccc(-c2cc(C)no2)cc1S(=O)(=O)NCc1ccc(OC(C)C)cc1	Pf growth 96h 10µM
COc1cc(OC)c(OC)cc1/C=N/NC(=O)c1cc(-c2cccn2C)n[nH]1	Pf growth 96h inconclusive, Pf growth 48h inconclusive
CCOC(=O)C1CCCN(c2nc3c(S(=O)(=O)c4ccc(C)c(C)c4)nnn3c3ccc(Cl)cc23)C1 (configuration not stated)	none (no result: Pf growth 96h, Pf growth 48h, HCV inh)
CCOC(=O)c1c(-c2ccccc2)csc1NC(=O)C(C)NCc1ccco1 (configuration not stated)	Pf growth 96h 13µM, Pf growth 48h inconclusive, HCV inh inconclusive
Cc1ccc(NC(=O)CN2C(=O)c3ccccc3Sc3ccc(C(=O)N4CCOCC4)cc32)c(Cl)c1	none (no result: Pf growth 96h, Pf growth 48h, HCV inh)
Cc1c(-c2cccc(Cl)c2)nc2ccccc2c1C(=O)OC/C(O)=C(\C#N)c1nc2ccccc2[nH]1	Pf growth 96h 10.4µM, HCMV antiviral -81.8, HCV inh 8.91µM
CC(=O)OC1CCC2(C)C(CCC3C4CC=C(C(C)=O)C4(C)OC(=O)CC32)C1 (configuration not stated)	HCMV antiviral -76 (no result: Pf growth 96h, Pf growth 48h, HCV inh)
COc1ccc(/C=C(/NC(=O)c2cccs2)C(=O)NC(C)(C)C)cc1OC	Pf growth 96h 9.3µM
CCN(CC)CCCN(C(C)=O)c1nc(-c2cc(OC)ccc2OC)cs1	HCMV antiviral inconclusive, Pf growth 48h inconclusive, HCV inh 6.3µM
Nc1c(-c2nc(-c3cccs3)no2)nnn1-c1cccc(Cl)c1	none (no result: Pf growth 96h, Pf growth 48h, HCV inh)
O=C(NCc1cccs1)c1ccc2sc(C3=C[C@@H](O)[C@@H](O)[C@@H](CO)O3)nc2c1	none (no result: Pf growth 96h, Pf growth 48h, HCV inh)
COc1cc(C(=O)NCC(c2cccs2)N2CCOCC2)cc(Br)c1OCc1ccccc1 (configuration not stated)	HCV inh 10µM (no result: Pf growth 96h, Pf growth 48h)
COc1cc2[nH]c(C(=O)N3CCN(C)CC3)cc2c(OC)c1OC	none (no result: Pf growth 48h)
Cc1cccc(Nc2nnc(SC/C(O)=C(\C#N)c3nc4ccccc4[nH]3)s2)c1C	Pf growth 96h 11.7µM, Pf growth 48h inconclusive
CC(=O)N1c2ccccc2-c2nc3ccccc3n2C1C (configuration not stated)	none
S=C(Nc1ccccc1)N1CCn2c1nc1ccccc12	Pf growth 96h 2.6µM, HCV inh inconclusive
CCOc1ccc(NC(=O)CC2C(=O)N(c3ccc(F)cc3)C(=O)N2Cc2ccc(OC)c(OC)c2)cc1 (configuration not stated)	none (no result: Pf growth 96h, Pf growth 48h, HCV inh)
Fc1ccc(-c2nnc(CN3CCN(c4ccccn4)CC3)o2)cc1	none (no result: Pf growth 96h, Pf growth 48h, HCV inh)
COc1ccc(C(=O)OCC(=O)N2CCN(C(=O)c3ccco3)CC2)c(OC)c1OC	HCMV antiviral -102.3 (no result: Pf growth 96h, Pf growth 48h, HCV inh)
COc1ccc(CNC(=O)C2CCN(S(=O)(=O)N3CC(C)CC(C)C3)CC2)cc1 (configuration not stated)	none
CS(=O)(=O)N(CC(=O)NC1CC2CCC1C2)c1cccc(C(F)(F)F)c1 (configuration not stated)	Pf growth 96h inconclusive, HCMV antiviral -103.0
CC1CC(C)CN(S(=O)(=O)c2ccc(Oc3ccc([N+](=O)[O-])cc3)cc2)C1 (configuration not stated)	Pf growth 96h inconclusive, HCMV antiviral -72, HCV inh inconclusive
COc1ccc(-n2c(CC3C(=O)N(C)c4ccc(C)cc43)nc3ccccc3c2=O)cc1 (configuration not stated)	none (no result: Pf growth 96h, Pf growth 48h, HCV inh)
N#Cc1ccc(C23CC4(C2)[C@H](CN(Cc2ccc(C(F)(F)F)cc2)[C@@H]4c2ccccc2)C3c2ccc(Cl)nc2)cc1 (some centres not stated)	Pf growth 96h 13.1µM, Pf growth 48h 11.7µM (no result: HCV inh)
NS(=O)(=O)c1ccc(CCNC(=O)C2CCN(S(=O)(=O)c3cccc4cccnc34)CC2)cc1	none (no result: HCMV antiviral)
CC1CCc2c(sc3nc(C4CC4)nc(N4CCN(C(=O)c5ccco5)CC4)c23)C1 (configuration not stated)	HCMV antiviral -85.8, HCV inh 4.47µM (no result: Pf growth 96h, Pf growth 48h)
COc1cc(CN2CCC(C(=O)N3CCN(c4ccccc4F)CC3)CC2)ccc1O	Pf growth 48h inconclusive, HCV inh 22µM
COc1cccc2c1Oc1nc(-c3ccccc3)nc(SCC(=O)N3CCCCC3)c1C2	none (no result: Pf growth 96h, Pf growth 48h, HCV inh)
COC(=O)CN(n1cnnc1)S(=O)(=O)c1ccccc1	Pf growth 96h 11.7µM
Cc1noc(C)c1CSc1nnc(-c2cc(Cl)ccc2Cl)n1N	none
Cc1c(/C=N/NC(=O)c2cccnc2)c2ccccc2n1Cc1ccccc1	HCMV antiviral -62.4, Pf growth 48h inconclusive, HCV inh 11.2µM
CCC(=O)N1CCc2cc(S(=O)(=O)NC(C(=O)NCCc3ccc(OC)c(OC)c3)C(C)C)ccc21 (configuration not stated)	none (no result: Pf growth 96h, Pf growth 48h, HCV inh)
COc1cc(/C=C/C(=O)c2c(O)n(CCc3ccccc3)c(=O)[nH]c2=O)ccc1O	Pf growth 96h inconclusive, HCMV antiviral -97.4
CCOc1ccc(CCNC(=O)Cn2nnc(-c3ccccc3Cl)n2)cc1OCC	none (no result: Pf growth 96h, Pf growth 48h, HCV inh)
COCCn1c(-c2ccc(SC)cc2)nc2c1c(=O)[nH]c(=O)n2CC(C)C	none
COc1ccc2[nH]c3c(NCCN4CCCCC4)ncnc3c2c1	Pf growth 48h 2.08µM (no result: HCMV antiviral, HCV inh)
NC(=O)C1CCN(c2nc(-c3ccccc3)nc3ccccc23)CC1	Pf growth 96h inconclusive, Pf growth 48h inconclusive, HCV inh inconclusive
Cc1ccc(C(=O)c2cc([N+](=O)[O-])ccc2N2CCOCC2)c(C)c1	Pf growth 96h 10.4µM, HCMV antiviral inconclusive, Pf growth 48h inconclusive
O=C(CSc1nccn1Cc1ccccc1)NCc1ccco1	none (no result: Pf growth 96h, Pf growth 48h, HCV inh)
Cc1nn(-c2c(Cl)cc(Cl)cc2Cl)c(=O)c2ccccc12	Pf growth 96h 13µM, HCV inh inconclusive (no result: Pf growth 48h)
Fc1ccccc1N1CCN(c2nc(-c3cccs3)nc3ccccc23)CC1	Pf growth 96h inconclusive, Pf growth 48h inconclusive, HCV inh inconclusive
